Assay results from PubChem BioAssay (NCI).
Values joined by “and” are separate entries in the source; they are usually repeats but may differ in a detail not shown here. Equal entries are not always repeated. The panel holds about 79,000 compounds, 15% with a hit somewhere; the sample as a whole holds those more often. Where a structure was tested more than once in an assay, its records may differ in their call. Active and inactive are the calls of the source. Rule as the data show it: active = growth inhibition above about 70%; inactive = the rest.

Test: NCI Yeast Anticancer Drug Screen. Data for the sgs1 mgt1 strain (AID 161);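 also: 0% = growth of cultures given vehicle only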
Conditions: S. cerevisiae sgs1 mgt1 strain, stronger effect = higher value
Procedure: Growth inhibition of yeast strains with defined genetic alterations is measured as a screen for potential anti-cancer activity. Selected strains with alterations in DNA damage repair or cell cycle control were exposed to compounds and growth inhibition was measured relative to vehicle treated controls. The strain used in this assay is sgs1 mgt1

[1] = at 5.0 µM (retest, dose inferred, filed as 0.5)
[2] = at 50.0 µM (retest, dose inferred, filed as 5.0)

Row | Compound | growth inhibition [1] | growth inhibition [2] | growth inhibition (at 50.0 µM)
1 | O=C1N=C2SC=C(NC(=S)Nc3ccccc3)N2NC12c1ccccc1-c1ccccc12 | -8% (inactive) | 44% (inactive) | 25.6% (inactive)
2 | O=C1Nc2ccc(Br)cc2C1=Nc1ccc2c(c1)OCO2 | -12% (inactive) | 8% (inactive) | 9.4% (inactive)
3 | Oc1ccc2ccccc2c1CCc1c(O)ccc2ccccc12 | 41% (inactive) | 94% (active) | 95% (active)
4 | C=C(Cl)COC(=O)Nc1cccc(Cl)c1 | -14% (inactive) | 47% (inactive) | 45% (inactive)
5 | O=C(CC(=O)n1nc(-c2ccccc2)c(N=Nc2ccc(Cl)cc2)c1-c1ccccc1)Nc1cccc(Cl)c1 | 0% (inactive) | 2% (inactive) | 73.7% (active)
6 | CC(=O)Nc1ccc(/C=C/[N+](=O)[O-])cc1 | -43% (inactive) | 72% (active) | 47.6% (inactive)
7 | COc1ccc(/C=C/C(=O)c2ccccc2)cc1OC | 15% (inactive) | 54% (inactive) | 51.9% (inactive) and 80.3% (active)
8 | Nc1ccn(C2OC(COP(=O)(O)O)C(O)C2O)c(=O)n1 (configuration not stated) | 47% (inactive) | 75% (active) | 87.4% (active) and 16.2% (inactive)
9 | Cc1cc(O)c(C(C)C)cc1C1(c2cc(C(C)C)c(O)cc2C)OC(=O)c2ccccc21 | 16% (inactive) | 98% (active) | 82% (active)
10 | CC(C)(C)C1=CC(=CC=C2C=CN(CCCCCCCCCCCO)C=C2)C=C(C(C)(C)C)C1=O | 99% (active) | 89% (active) | 99.3% (active)
11 | CC(C)(CCCCC(C)(C)[N+](C)(C)C)[N+](C)(C)C | 0% (inactive) | 31% (inactive) | 89.1% (active)
12 | O=C(NCCCl)Sc1ccc(Cl)cc1 | -65% (inactive) | 53% (inactive) | 84.5% (active)
13 | O=C1C=C(Cl)C(=O)C(c2ccc(Cl)cc2)=C1 | 17% (inactive) | 95% (active) | 93.5% (active)
14 | O=C(O)CCCC1CCCc2c1ccc1ccccc21 (configuration not stated) | 13% (inactive) | 86% (active) | 94.3% (active)
